Pf Dd2 inh: inhibitors of Plasmodium falciparum Dd2 growth. 4.3% of 120,000 active. P. falciparum Dd2 growth, SYBR Green, 72 h. Potency, µM (titrated, usually from 28.9 µM), for the others: at the top dose activity, negative = inhibition, hits mostly inhibitors; active = well fitted inhibition curve with a large enough effect;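 note: plate controls were DMSO vehicle for no effect and reference drug for full effect; nearly all actives have a fitted effect of over 65% in size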
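Readout: SYBR Green fluorescence, 485 nm excitation, 535 nm emission, after ~16 h lysis at 37C. Before that, Dd2-infected red cells (2.5% hematocrit) grew 72 h with compound, 29 uM top final concentration.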
An asterisk follows results filed as active; i = inactive; [ ] = remark or other dose. Only a selection was taken, and hits are over-represented in it overall. Potency is the fitted concentration of half-maximal effect.

SMILES	Pf Dd2 inh
COc1ccc(C(=O)Nc2ccnn2C2CCN(C(=O)CN)CC2)cc1	11%
CC(c1ccc(-c2cc(N)ccn2)cc1)N1CCCCC1 (configuration not stated)	i
CN1C(=O)C(c2ccccc2)CC12CCN(C(=O)CO)CC2 (configuration not stated)	-4%
Cc1nc(-c2ccccc2)n(Cc2nc(-c3cccc(Cl)c3)oc2C)c(=O)c1CCO	i
COc1cccc(CNCCSc2nnnn2C)c1OCc1ccc(Cl)cc1Cl	i
CCc1ccc(Cn2nnc3c(=O)[nH]c(C4CCCN(C(=O)c5cccc(Cl)c5)C4)nc32)cc1 (configuration not stated)	1%
O=C1CCN(C(=O)C2CCCC2)CCCC(c2nc(-c3ccccc3)no2)CCN1 (configuration not stated)	i
CN(Cc1cccnc1)C(=O)c1c(OCC2CC2)cc(=O)n2c1CCCCC2	28%
O=S1(=O)CCC(Cc2nc(-c3ccccn3)nn2Cc2ccccc2)C1 (configuration not stated)	-15%
O=C(CN1CCCCCC1)N1CC(Oc2ccccc2-c2nc(C3CC3)no2)C1	11µM*
CN(C)CCN1CC[C@H]2CN(S(=O)(=O)c3ccccc3)CC[C@H]2CC1=O	-11%[44.1 µM]
CCCN1CCN(CCCNC(=O)c2cc3c(s2)-c2c(C)cccc2OC3)CC1	i
Cc1ccc(C2NC(=O)N(CC(=O)Nc3ccc(Br)c(C)c3)C3=C2C(=O)OC3)cc1 (configuration not stated)	i
CCC(CC)C(=O)N1CCC(N2C(=O)CCC2C(=O)NCc2ccccc2)CC1 (configuration not stated)	-13%
Cc1ccc(CCNC(=O)c2cc(Nc3ccc(C)c(C)c3)nc3ccccc23)cc1	-2%
CCN(CC)S(=O)(=O)c1cccc(C(=O)Nc2ccccc2C(=O)Nc2ccc(Cl)cc2)c1	10µM*
CCOc1ccccc1NC(=O)N1CCCC(c2noc(COC)n2)C1 (configuration not stated)	5%
CCCN(CCC)CCNC(=O)CN1C(=O)COc2ccc(S(=O)(=O)N3CCC(C)CC3)cc21	4.5µM*
Cc1ccc(C(=O)N2CCc3nc(-c4ccccc4)nc(-c4ccc(Cl)cc4)c3C2)cc1	10µM*
O=C1NC(=NC2CCCCC2)C2(CCN(Cc3cccnc3)CC2)N1c1cc(F)cc(F)c1	43%
O=C(C[C@@H]1O[C@H](CNC(=O)Nc2cccc(F)c2)[C@@H](O)[C@H]1O)Nc1ccccc1	17%[44.1 µM]
CN(C)c1ccc(NC(=O)Cn2cc(S(=O)(=O)Cc3ccccc3Cl)c3ccccc32)cc1	7.9µM*
O=C(c1ccc2nccn2c1)N1CCC(Cc2ccccc2)CC1	-20%[44.1 µM]
CCCCNC(=O)C1c2ccccc2C(=O)N(Cc2ccccc2)C12CCCC2 (configuration not stated)	-6%
COC[C@@H]1CN(C(=O)c2ccc(OC)cc2OC)C[C@H]1c1ccncc1	-14%
SMILES	Pf Dd2 inh
COCCN1CCCCCC(O)c2cc(C(=O)Nc3cc(C)ccc3OC)ccc21 (configuration not stated)	-1%
O=C(NCc1cccn1Cc1ccccc1)Nc1cccc(C(F)(F)F)c1	8.9µM*
O=C(NC1CC1)C1CCc2nnc(-c3ccc(Cl)cc3Cl)n21 (configuration not stated)	17%
COCCNC(=O)CSc1c2c(nc3cc(Cl)ccc13)CCCC2	-23%
O=C1C(N2CCN(S(=O)(=O)c3cccs3)CC2)CCN1Cc1ccccn1 (configuration not stated)	i
Cc1cccc(NC(=O)C2c3ccccc3C(=O)N(CC(C)C)C23CCCC3)n1 (configuration not stated)	3.5µM*
CCCn1cc(S(=O)(=O)c2ccc(C)c(C)c2)c(=O)c2cc(F)c(N3CCCCC3)cc21	1%
COc1ccccc1OCCNC(=O)CN1CC2CC(C1)[C@H]1CCCC(=O)N1C2 (some centres not stated)	i
C/C(=C\c1ccccc1)CN1CCCC12Cc1ccccc1CNC2=O (configuration not stated)	i
Cn1nc(C2CCN(C(=O)c3ccc(C(F)(F)F)cc3)CC2)[nH]c1=O	-13%
COC[C@@H]1CN(C(=O)COc2ccc(Cl)cc2)C[C@H]1C(N)=O	-1%
COc1ccc(C(=O)NC[C@@H]2C=C(C)[C@H](Cc3nnc(-c4ccncc4)o3)C[C@H]2C(C)C)cc1	3.5µM*
Cn1c(CN2CCOC[C@H]2c2ncc(-c3ccc(Cl)s3)[nH]2)nc2ccccc21	11µM*
O=C(Nc1ccccc1)O[C@@H]1CO[C@H]2[C@@H]1OC[C@@H]2n1nnnc1-c1ccc2c(c1)OCCO2	3%

High-throughput results from PubChem.
